Data reported in PubChem BioAssay (NCI).
The panel holds about 83,000 compounds, 20% with a hit somewhere; the sample as a whole holds those more often.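 Cells were grown in 96-well plates and exposed to the test compound at a single concentration for 48 hours; results are reported as percent growth, with values below 10 considered active.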 Activity calls are given as the source filed them.

What follows are molecules tested on COLO 205 colon (assay: NCI-60 one-dose screen, 48 h (100 = growth as untreated, 0 = no growth, -100 = all killed)). Details: 10 µM.
Method: Cells are grown in 96 well plates and exposed to the test compound for 48 hours. Compounds are tested at a single concentration, which is 10^-5 M for most compounds. The reported endpoint is percent growth (GI% or GIPRCNT), where numbers from 0 - 100% represent growth inhibition, and numbers from -100% - 0 represent cell death. For example, a value of 40 represents 60% growth inhibition. A value of 0 means no net growth occurred over the course of the experiment. A value of -40 indicates 40% of cells at the beginning of the experiment died by the end of the experiment. A value of -100 means all cells are dead at the end of the experiment.
NCI-60 Human Tumor Cell Lines Screen was performed using the standard one-dose NCI protocol, which is described in more detail at https://dtp.cancer.gov/discovery_development/nci-60/default.htm.
Compounds with GIPRCNT values below 10 were considered active. Activity score was based on GIPRCNT using the following formula: […]
Score is 0 for GIPRCNT values of 100 or above, 50 for GIPRCNT values of 0, and 100 for GIPRCNT values of -100.

Which growth does the source give for Sc1ccc(Nc2c3ccccc3nc3ccccc23)cc1 here?
The growth was 38.9% (inactive).

O=C(/C(=N/O)c1ccccc1)c1ccccc1 was tested. Which growth did it give?
Its growth is 115% (inactive).

How did the growth turn out when C1CNC(C2=NCCN2)=N1 was run?
The growth was 114% (inactive).

Which growth does the source give for CSC(=N\N=C\c1ccc(N(C)C)cc1)/N=C/N(C)C here?
Its growth is 110% (inactive).

COC(=O)Nc1nc2ccc(C(=O)c3cccs3)cc2[nH]1 was tested. Which growth did it give?
The growth was -40% (active).

Which growth does the source give for Cc1cc2nc(CC(=O)c3ccccc3)c(=O)[nH]c2cc1C here?
The growth was 114% (inactive).

How did the growth turn out when CC(=O)Nc1cccc(Cl)c1C was run?
The growth was 107% (inactive).

With CCN(CC)c1ccc2nc3ccc(=[N+](CC)CC)cc-3oc2c1 as the molecule, how does the growth read?
The growth was -69.9% (active).

For O=C(O)c1ccc(S(=O)(=O)O)cc1, which growth is on record?
The growth was 129% (inactive).

O=c1cc(-c2ccccc2)nc2cc(-c3ccco3)[nH]n12 was tested. Which growth did it give?
Its growth is 95.6% (inactive).

With Cc1ccc(/C=C2\SC(=S)N(c3ccc(F)cc3)C2=O)o1 as the molecule, how does the growth read?
The growth was 92.4% (inactive).

How did the growth turn out when CCCCCCCCCCCCCCCCC1CC(=O)OC1=O (stereo not given) was run?
Its growth is 111% (inactive).

For CCC(O)CC(CC)CO (stereo not given), which growth is on record?
The growth was 117% (inactive).

Which growth does the source give for O=[N+]([O-])c1ccc(Cl)c(S(=O)(=O)O)c1 here?
Its growth is 118% (inactive).

Which growth does the source give for Cc1c(C(=O)O)c(=O)n(-c2ccccc2)n1C here?
Its growth is 110% (inactive).

Cc1cc(C)c(CC(=O)O)c(C)c1 was tested. Which growth did it give?
Its growth is 108% (inactive).

How did the growth turn out when CC(C)C(C#N)(C(C)C)C(C)C was run?
Its growth is 109% (inactive).

Cc1c(O)cccc1O was tested. Which growth did it give?
Its growth is 116% (inactive).

CC1=CC(C)(C)NC(=S)N1c1ccc(S(=O)(=O)O)c2cccc(S(=O)(=O)O)c12 was tested. Which growth did it give?
The growth was 102% (inactive).

CCC(C)(C)C1CCC(O)CC1 (stereo not given) was tested. Which growth did it give?
Its growth is 110% (inactive).

With CCC(C#N)(CC)c1ccccc1 as the molecule, how does the growth read?
Its growth is 106% (inactive).

With C=CC[N+](C)(C)C as the molecule, how does the growth read?
Its growth is 120% (inactive).

COc1ccc(C(=O)C(Br)C(Br)C(=O)O)cc1 (stereo not given) was tested. Which growth did it give?
The growth was 110% (inactive).

Which growth does the source give for CC1=NN(c2ccccc2)C(=O)/C1=C\N1CC(=O)NC1=S here?
The growth was 106% (inactive).

For CCOc1ccc(I)cc1, which growth is on record?
The growth was 111% (inactive).

O=c1cc2oc3cc(O)c(O)cc3c(-c3ccccc3O)c-2cc1O was tested. Which growth did it give?
The growth was 126% (inactive).

CS(=O)CC1=NC(=N)N=C1CS(C)=O (stereo not given) was tested. Which growth did it give?
The growth was 117% (inactive).

With CCO/C=C1\SC(=S)N(c2cccc(C)c2)C1=O as the molecule, how does the growth read?
Its growth is 108% (inactive).

Which growth does the source give for COc1ccc(/C(C#N)=C2C=C/C(=N/O)c3ccccc3\2)cc1 here?
Its growth is -73% (active).

How did the growth turn out when O=C(OCC(O)C1OC(c2ccccc2)OC(COC(=O)c2ccccc2)C1O)c1ccccc1 (stereo not given) was run?
The growth was 99.9% (inactive).

O=C(NN=C1CCCCC1)C(=O)NN=C1CCCCC1 was tested. Which growth did it give?
The growth was 106% (inactive).

How did the growth turn out when O=[N+]([O-])c1ccc(Sc2ccncn2)c([N+](=O)[O-])c1 was run?
The growth was 27% (inactive).

CC(C)(C)n1nc(C2CC2)c(Br)c1NC(=O)c1ccccc1F was tested. Which growth did it give?
The growth was 104% (inactive).

For O=C(O)c1cccc([N+](=O)[O-])c1O, which growth is on record?
The growth was 105% (inactive).

For C=CCCCCCCCCCOC(C)=O, which growth is on record?
Its growth is 110% (inactive).

Which growth does the source give for CN(C)CCN(C)CC(C)(C)C(=O)/C=C/c1ccc(Cl)cc1 here?
The growth was -86.5% (active).

COC(=O)c1cccnc1 was tested. Which growth did it give?
Its growth is 95.3% (inactive).

O=C(O)CCCCNC(=O)c1ccccc1 was tested. Which growth did it give?
The growth was 108% (inactive).

Which growth does the source give for COc1cc(C(=O)N/N=C/c2cccc([N+](=O)[O-])c2)cc(OC)c1OC here?
The growth was 30.2% (inactive).

How did the growth turn out when Nc1ccccc1SC(CC(=O)c1ccccc1)c1c(Cl)cccc1Cl (stereo not given) was run?
Its growth is 91.8% (inactive).
